Measured values as given in PubChem BioAssay AID890 (National Center for Advancing Translational Sciences (NCATS), 2007).
“And” between values parts separate entries of the source, which are not always exact repeats. Identical values can stand only once. The source made the active and inactive calls. A call without a number means that no potency is given here. Calls come from the whole dose curve; as a rule, active = well fitted activation curve with a large enough effect; inactive = flat fitted curve, though single readings scatter.

Assay: Confirmation Concentration-Response Assay for Epigenetic Modulators
Settings: murine C127i cells, silenced GFP reporter derepression, imaging; series mostly up to 46 µM
Excerpt: NIH Molecular Libraries Screening Centers Network [MLSCN] NIH Chemical Genomics Center [NCGC] MLSCN Grant: 1 X01 MH079860-01 Assay Provider: Elisabeth D. Martinez, University of Texas SW Medical Center NCGC Assay Overview: The Locus Derepression assay detects the derepression of a GFP reporter that is stably integrated in a region of the genome of murine c127i mammary cells that is presumably silenced. GFP transcription in this construct is controlled by a CMV promoter, which normally is strong and constitutively active. However, this line was selected for lack of constitutive expression of the GFP protein. GFP production can be induced by incubating the cells with histone deacetylase or DNA methyltransferase inhibitors. Compounds that cause derepression of the locus to express GFP are identified by enumerating GFP positive cells using a laser-scanning microplate cytometer.
NCGC Assay Protocol Summary: Two hundred and fifty cells in 5 uL per well were dispensed into black, clear-bottom 1536-well plates. Twenty-three nL compound was transferred to the assay plate and cells were incubated 30 hours at 37 C. Medium was removed, cells were washed two times with PBS, and GFP-positive cells were enumerated as fluorescent objects between the sizes of 20 to 120 um width and depth using a laser-scanning microplate imager (Acumen Explorer Ex3, TTP Labtech) Keywords: NIH Roadmap, MLSCN, MLI, MLSMR, qHTS, NCGC, qHTS, HDAC, DNMT, HAT, DNA methyltransferases, histone acetyl transferases, histone deacetylases

Compound | Potency
c1cnn(-c2nc(N3CCOCC3)nc(N3CCOCC3)n2)c1 | inactive
O=C(CSc1cccc2cccnc12)NCc1ccccc1 | inactive
O=C(Oc1cccc2cccnc12)c1ccc(Br)o1 | 14.6 µM (active)
Cc1ccc2ccc(C(Nc3cccc(Cl)c3)c3ccccn3)c(O)c2n1 (stereo not given) | inactive
COc1ccc(NC(c2ccccn2)c2ccc3cccnc3c2O)cc1 (stereo not given) | inactive
CC(/C=C/C(=O)NO)=C\[C@@H](C)C(=O)c1ccc(N(C)C)cc1 | 1.12 µM (active)
Cc1cc(C)n(-c2nc(N(C)C)nc(N(C)C)n2)n1 | inactive
S=C1SCN(C2CCCC2)CN1Cc1ccco1 | inactive
CC(C)C(=O)NC(c1ccc(C(C)C)cc1)c1cc(Cl)c2cccnc2c1O (stereo not given) | inactive
CC(C)C(=O)NC(c1ccco1)c1ccc2cccnc2c1O (stereo not given) | 7.57 µM (active) and 4.6 µM (active)
Cc1cc(NC(c2ccccn2)c2ccc3cccnc3c2O)no1 (stereo not given) | 8 µM (active)
COC(=O)c1cccc(NC(c2ccccn2)c2ccc3cccnc3c2O)c1 (stereo not given) | inactive
CCNc1nc(NCC)nc(-n2cc(C(=O)c3cc(Cl)ccc3O)cn2)n1 | inactive
CCCCC1CC1C(=O)Nc1ccc(OC)c(OC)c1 (stereo not given) | 14.3 µM (active)
CCN1CSC(=S)N(CC)C1 | 7 µM (active)
CN(C)C(=O)CSc1cccc2cccnc12 | 6.96 µM (active)
CN1C(=S)SC(c2ccccc2)N(C)C1c1ccccc1 (stereo not given) | inactive
O=C(CSc1cccc2cccnc12)Nc1ccccc1 | inactive
Cc1cc(C)n(-c2nc(NC(C)C)nc(NC(C)(C)C)n2)n1 | inactive
CC(C)C(=O)NC(c1cccs1)c1cc(Cl)c2cccnc2c1O (stereo not given) | inactive

Compound | Potency
COc1ccc(C(=O)NC(c2ccco2)c2cc(Cl)c3cccnc3c2O)cc1 (stereo not given) | inactive
CC(C)C(=O)NC(c1ccco1)c1cc([N+](=O)[O-])c2cccnc2c1O (stereo not given) | inactive
COc1ccc(C)cc1NC(c1ccccn1)c1ccc2cccnc2c1O (stereo not given) | inactive
COCc1cc(CN2CCN(C)CC2)c(O)c2ncccc12 | 37.6 µM (active)
CCNc1nc(NCC)nc(-n2nc(C)cc2C)n1 | inactive
O=C(CC(c1ccco1)S(=O)(=O)c1ccccc1)c1ccc(F)cc1 (stereo not given) | inactive
Cc1ccc(N=Nc2ccc(O)c3ncccc23)cc1C | inactive
Oc1c(C(Nc2ccccc2C(F)(F)F)c2ccccn2)ccc2cccnc12 (stereo not given) | inactive
O=Nc1ccc(O)c2ncccc12 | 2.78 µM (active)
COc1ccc(C(NC(=O)C(C)C)c2ccc3cccnc3c2O)cc1 (stereo not given) | 7.83 µM (active)
Oc1ccc(COCc2ccccc2)c2cccnc12 | inactive
CCOCc1ccc(O)c2ncccc12 | 4.97 µM (active)
Cc1cc(C)n(-c2nc(NC(C)C)nc(NC(C)C)n2)n1 | inactive
CN1CCN(Cc2cc(Cl)c3cccnc3c2O)CC1 | 6.08 µM (active)
c1ccc(Nc2nc(Nc3ccccc3)nc(-n3cccn3)n2)cc1 | inactive
Oc1c(C(Nc2ccccn2)c2ccccn2)ccc2cccnc12 (stereo not given) | 36.2 µM (active)
O=C1OCCC1Sc1cccc2cccnc12 (stereo not given) | 7.44 µM (active)
CCN(CC)c1ccc2cc(-c3nc4ccccc4[nH]3)c(=O)oc2c1 | 0.56 µM (active)
CC(C)C(=O)NC(c1ccc(N(C)C)cc1)c1ccc2cccnc2c1O (stereo not given) | 8.14 µM (active)
O=C(CSc1cccc2cccnc12)N1CCCC1 | 8.94 µM (active)
